Columns and labels:
Assay in all cases: phage ELISA signal ratio (GST-PRM binding over GST background); higher = stronger binding of peptide-phage to the PRM
[1] = target: T1, EEF1A2 240-332 GTP_EFTU_D2 (domain begin residue: 240, domain end residue: 332), Q05639
T1 chain: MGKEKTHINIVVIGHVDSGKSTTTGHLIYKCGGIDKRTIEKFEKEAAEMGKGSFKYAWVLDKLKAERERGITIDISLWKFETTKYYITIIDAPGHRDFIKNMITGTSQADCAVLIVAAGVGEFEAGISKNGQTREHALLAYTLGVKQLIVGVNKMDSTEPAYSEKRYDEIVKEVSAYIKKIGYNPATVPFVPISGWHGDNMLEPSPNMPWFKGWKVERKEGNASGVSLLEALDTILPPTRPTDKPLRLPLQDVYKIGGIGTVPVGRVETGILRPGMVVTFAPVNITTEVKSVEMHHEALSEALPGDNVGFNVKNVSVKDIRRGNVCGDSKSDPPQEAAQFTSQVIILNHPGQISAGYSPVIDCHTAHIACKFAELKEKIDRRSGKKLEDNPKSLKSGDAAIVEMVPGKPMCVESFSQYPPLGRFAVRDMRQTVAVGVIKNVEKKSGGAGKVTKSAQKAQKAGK
Summary of the method: (§1)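 Human peptide recognition domains were expressed in 96-well plates as fusions to the C-terminus of glutathione S-transferase (GST) and selected against an M13 phage library displaying randomized hexadecapeptides, cysteine-free and glycine-flanked, on the gene-8 major coat protein. Five selection rounds were run, and approximately 48 individual clones from rounds 4 and 5 were tested by phage ELISA. Each value is the ELISA signal on the GST-domain fusion divided by the signal on GST alone. Positive clones were sequenced.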

[2] = target: DYNLL1 1-89 Dynein_light (domain begin residue: 1, domain end residue: 89), P63167
Summary of the method: as §1

[3] = target: T2, DYNLL2 1-89 Dynein_light (domain begin residue: 1, domain end residue: 89), Q96FJ2
T2 chain: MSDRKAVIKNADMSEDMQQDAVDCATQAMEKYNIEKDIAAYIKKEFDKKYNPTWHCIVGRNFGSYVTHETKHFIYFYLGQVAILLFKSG
Summary of the method: as §1

[4] = target: EGFR 334-495 Recep_L_domain (domain begin residue: 334, domain end residue: 495), P00533
Summary of the method: as §1

[5] = target: T3, EEF1A1 244-333 GTP_EFTU_D2 (domain begin residue: 244, domain end residue: 333), P68104
T3 chain: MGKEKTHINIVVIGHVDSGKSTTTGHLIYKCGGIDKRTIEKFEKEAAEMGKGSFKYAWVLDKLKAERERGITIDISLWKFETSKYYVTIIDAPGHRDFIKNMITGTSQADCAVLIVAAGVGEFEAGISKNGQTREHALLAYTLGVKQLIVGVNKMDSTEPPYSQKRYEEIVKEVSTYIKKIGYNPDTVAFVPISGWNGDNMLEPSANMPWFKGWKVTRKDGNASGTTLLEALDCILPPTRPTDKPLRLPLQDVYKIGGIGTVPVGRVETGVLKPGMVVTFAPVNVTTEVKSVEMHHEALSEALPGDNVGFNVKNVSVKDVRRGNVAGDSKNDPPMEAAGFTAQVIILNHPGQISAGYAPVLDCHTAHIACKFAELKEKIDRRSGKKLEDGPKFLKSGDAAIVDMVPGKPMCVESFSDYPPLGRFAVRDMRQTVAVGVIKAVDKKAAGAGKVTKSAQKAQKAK
Summary of the method: as §1

DYNLL1 1-89 Dynein_light (domain begin residue: 1, domain end residue: 89), P63167, sequence (P63167 whole entry): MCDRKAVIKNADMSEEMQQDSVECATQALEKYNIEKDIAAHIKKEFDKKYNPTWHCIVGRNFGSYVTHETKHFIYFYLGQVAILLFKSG

B1: unnamed (peptide)
chain: PWGPYQSFSELDIKHE
**Q.** Which “phage ELISA signal ratio” value [1] does the source give for B1 here?
**A.** 17.3

B2: unnamed (peptide)
chain: TQTEWLWNWGESAHML
**Q.** For B2, which “phage ELISA signal ratio” value [2] is on record?
**A.** 29.8

B3: unnamed (peptide)
chain: SPTEWVWNWGENAQML
**Q.** How did the “phage ELISA signal ratio” value [2] turn out when B3 was run?
**A.** 24.1

B4: unnamed (peptide)
chain: TQTEEYMQMLWPYQDV
**Q.** For B4, which “phage ELISA signal ratio” value [2] is on record?
**A.** 21.3

B5: unnamed (peptide)
chain: DIFPTYQHFMQQYSSE
**Q.** How did the “phage ELISA signal ratio” value [3] turn out when B5 was run?
**A.** 30.3

B6: unnamed (peptide)
chain: VQTIGTWEWDHVPVEV
**Q.** Which “phage ELISA signal ratio” value [3] does the source give for B6 here?
**A.** 41

B7: unnamed (peptide)
chain: VQTEAWWPLQTPAWMV
**Q.** With B7 as the binder, how does the “phage ELISA signal ratio” value [3] read?
**A.** 19.7

B8: unnamed (peptide)
chain: TQTGFGQAHMETPHSL
**Q.** With B8 as the binder, how does the “phage ELISA signal ratio” value [3] read?
**A.** 35.8

B9: unnamed (peptide)
chain: SQTPDEWDWQPGAWIT
**Q.** With B9 as the binder, how does the “phage ELISA signal ratio” value [2] read?
**A.** 19.7

B10: unnamed (peptide)
chain: VTVGTQWDGFHVDAPI
**Q.** With B10 as the binder, how does the “phage ELISA signal ratio” value [2] read?
**A.** 19.6

B11: unnamed (peptide)
chain: TQTPYDWLYPAATYLT
**Q.** For B11, which “phage ELISA signal ratio” value [2] is on record?
**A.** 28

B12: unnamed (peptide)
chain: TQTMSWTGEKPQQWEM
**Q.** For B12, which “phage ELISA signal ratio” value [3] is on record?
**A.** 27

B13: unnamed (peptide)
chain: TMTPWDWPIYQGESEH
**Q.** Which “phage ELISA signal ratio” value [3] does the source give for B13 here?
**A.** 25.7

B14: unnamed (peptide)
chain: QWDFSQMTWWPIEEWK
**Q.** With B14 as the binder, how does the “phage ELISA signal ratio” value [4] read?
**A.** 13.3

B15: unnamed (peptide)
chain: SQTEPMPLWSRDAEVT
**Q.** Which “phage ELISA signal ratio” value [2] does the source give for B15 here?
**A.** 23.1

B16: unnamed (peptide)
chain: SSTTGDDVLNSLTEMP
**Q.** For B16, which “phage ELISA signal ratio” value [3] is on record?
**A.** 34.4

B17: unnamed (peptide)
chain: TQTEPAWGETGEMTAI
**Q.** Which “phage ELISA signal ratio” value [2] does the source give for B17 here?
**A.** 26

B18: unnamed (peptide)
chain: ISVGTQTDWTEPPQMG
**Q.** B18 was tested. Which “phage ELISA signal ratio” value [2] did it give?
**A.** 29.1

B19: unnamed (peptide)
chain: TQFGETWVNWIPLTIT
**Q.** B19 was tested. Which “phage ELISA signal ratio” value [3] did it give?
**A.** 25.9

B20: unnamed (peptide)
chain: GQTEFVYKQMPVSGAR
**Q.** With B20 as the binder, how does the “phage ELISA signal ratio” value [3] read?
**A.** 33

B21: unnamed (peptide)
chain: EMWTQTTSYDFLQMQG
**Q.** How did the “phage ELISA signal ratio” value [2] turn out when B21 was run?
**A.** 20.7

B22: unnamed (peptide)
chain: TQTDLMGDHWPQHKMT
**Q.** Which “phage ELISA signal ratio” value [2] does the source give for B22 here?
**A.** 24.5

B23: unnamed (peptide)
chain: MATQTDWNWGFLQEME
**Q.** B23 was tested. Which “phage ELISA signal ratio” value [2] did it give?
**A.** 29.1

B24: unnamed (peptide)
chain: TQTLILDMDNMKFMTT
**Q.** B24 was tested. Which “phage ELISA signal ratio” value [3] did it give?
**A.** 36.6

B25: unnamed (peptide)
chain: LREMGTQTGEMITDYV
**Q.** Which “phage ELISA signal ratio” value [2] does the source give for B25 here?
**A.** 25.8

B26: unnamed (peptide)
chain: VDQASQTWVWWAGQAY
**Q.** With B26 as the binder, how does the “phage ELISA signal ratio” value [3] read?
**A.** 35.9

B27: unnamed (peptide)
chain: TQTDESMWLWHWPEDH
**Q.** For B27, which “phage ELISA signal ratio” value [2] is on record?
**A.** 29.4

B28: unnamed (peptide)
chain: MEMGTQTYKWQEWAFV
**Q.** Which “phage ELISA signal ratio” value [3] does the source give for B28 here?
**A.** 31.3

B29: unnamed (peptide)
chain: SDHTHWQLIQWDGWML
**Q.** B29 was tested. Which “phage ELISA signal ratio” value [1] did it give?
**A.** 11.6

B30: unnamed (peptide)
chain: TQTGESEMYFWNHMPK
**Q.** Which “phage ELISA signal ratio” value [2] does the source give for B30 here?
**A.** 22.7

B31: unnamed (peptide)
chain: TQVWPDDWWALGNYYE
**Q.** For B31, which “phage ELISA signal ratio” value [3] is on record?
**A.** 32

B32: unnamed (peptide)
chain: MSLGTQTDWQEPMWWL
**Q.** How did the “phage ELISA signal ratio” value [2] turn out when B32 was run?
**A.** 26.8

B33: unnamed (peptide)
chain: SQTDPTYWFPWEDKWN
**Q.** B33 was tested. Which “phage ELISA signal ratio” value [2] did it give?
**A.** 28.8

B34: unnamed (peptide)
chain: TQTEYWVIDMPDWMTI
**Q.** Which “phage ELISA signal ratio” value [2] does the source give for B34 here?
**A.** 21.2

B35: unnamed (peptide)
chain: TQTEFPWEDARLPKQE
**Q.** Which “phage ELISA signal ratio” value [2] does the source give for B35 here?
**A.** 28.7

B36: unnamed (peptide)
chain: AMVQTEDDWEMMWEQL
**Q.** B36 was tested. Which “phage ELISA signal ratio” value [3] did it give?
**A.** 17.6

B37: unnamed (peptide)
chain: EFFIPKEFYWDRVQDV
**Q.** How did the “phage ELISA signal ratio” value [4] turn out when B37 was run?
**A.** 26.6

B38: unnamed (peptide)
chain: VDMGTQTEASLLRYSV
**Q.** B38 was tested. Which “phage ELISA signal ratio” value [2] did it give?
**A.** 33.5

B39: unnamed (peptide)
chain: SQTDWYDELFSQLVVT
**Q.** How did the “phage ELISA signal ratio” value [2] turn out when B39 was run?
**A.** 27.9

B40: unnamed (peptide)
chain: TMTDATLFEVPSYWIT
**Q.** Which “phage ELISA signal ratio” value [3] does the source give for B40 here?
**A.** 31.9

B41: unnamed (peptide)
chain: TQTLAWDWYYEFPEMI
**Q.** B41 was tested. Which “phage ELISA signal ratio” value [2] did it give?
**A.** 24.5

B42: unnamed (peptide)
chain: WTQTMNNITPWIEGIA
**Q.** Which “phage ELISA signal ratio” value [3] does the source give for B42 here?
**A.** 26.2

B43: unnamed (peptide)
chain: TQTDMNFWHSPWVELV
**Q.** With B43 as the binder, how does the “phage ELISA signal ratio” value [2] read?
**A.** 24.8

B44: unnamed (peptide)
chain: TQTDAWEMTMLAQQAV
**Q.** Which “phage ELISA signal ratio” value [2] does the source give for B44 here?
**A.** 25.2

B45: unnamed (peptide)
chain: TQTDVISWQEFIFMRP
**Q.** How did the “phage ELISA signal ratio” value [3] turn out when B45 was run?
**A.** 36.2

B46: unnamed (peptide)
chain: HWWQDNQGYVWFQVEQ
**Q.** For B46, which “phage ELISA signal ratio” value [1] is on record?
**A.** 5.34

B47: unnamed (peptide)
chain: VQTDWMDWWMPDPFNA
**Q.** With B47 as the binder, how does the “phage ELISA signal ratio” value [2] read?
**A.** 23.6

B48: unnamed (peptide)
chain: GTQTDDTMVYFPREQR
**Q.** For B48, which “phage ELISA signal ratio” value [2] is on record?
**A.** 22.8

B49: unnamed (peptide)
chain: TQTEDWPQRESQPNWM
**Q.** For B49, which “phage ELISA signal ratio” value [2] is on record?
**A.** 25.2

B50: unnamed (peptide)
chain: ATPPQLTAHPNFMMWF
**Q.** How did the “phage ELISA signal ratio” value [5] turn out when B50 was run?
**A.** 8.96

B51: unnamed (peptide)
chain: QQTDDWHVAETGIWLA
**Q.** Which “phage ELISA signal ratio” value [3] does the source give for B51 here?
**A.** 13.9

B52: unnamed (peptide)
chain: ETQTPEWMGWLMESAI
**Q.** With B52 as the binder, how does the “phage ELISA signal ratio” value [3] read?
**A.** 34.3

B53: unnamed (peptide)
chain: TQTEPYKHQDQAHTRG
**Q.** Which “phage ELISA signal ratio” value [3] does the source give for B53 here?
**A.** 26.1

B54: unnamed (peptide)
chain: KDFGTQVDFDILHEEE
**Q.** Which “phage ELISA signal ratio” value [2] does the source give for B54 here?
**A.** 27.5

B55: unnamed (peptide)
chain: TEMYEWMADATTNTMW
**Q.** For B55, which “phage ELISA signal ratio” value [3] is on record?
**A.** 28

B56: unnamed (peptide)
chain: STQTDSNWKMMPDGTV
**Q.** Which “phage ELISA signal ratio” value [3] does the source give for B56 here?
**A.** 34.5

B57: unnamed (peptide)
chain: GTQTDEIFYLREYKSM
**Q.** How did the “phage ELISA signal ratio” value [3] turn out when B57 was run?
**A.** 19.2
